Results taken from PubChem BioAssay (EPA / NIEHS).
Calls of active or inactive are those of the source. Rule for the calls: active = hit-call score of the fitted dose curve at least 0.9, where 1 is the maximum; inactive = score below 0.9.

Each molecule was assayed on Transforming Growth Factor (TGFA), TGFA (gene 7039) (assay: LTEA_HepaRG_TGFA: Life Technologies and Expression Analysis (LTEA) Assay for Transforming Growth Factor (TGFA) using HepaRG (AID 2283532)). Conditions: mRNA level, 48 h; actives raise or lower the signal.
Outline: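 qRT-PCR read-out of TGFA transcript, normalized to three housekeeping genes, fitted bidirectionally against 0.5% DMSO baseline. Human HepaRG cultures received chemicals for 48 h at eight half-log concentrations, top 100 uM.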
For `C=C(C)CN(CC)c1c([N+](=O)[O-])cc(C(F)(F)F)cc1[N+](=O)[O-]`, the outcome was “inactive”.
For `N#Cc1c[nH]cc1-c1cccc2c1OC(F)(F)O2`, the outcome was “inactive”.
In the case of `CCOc1nc(C(Cl)(Cl)Cl)ns1`, the AC50 is reported as 1.14 µM (active).
In the case of `CCN(CC)c1nc(C)cc(OP(=S)(OC)OC)n1`, the outcome is reported as “inactive”.
For `O=C(Nc1ccccc1-c1ccc(Cl)cc1)c1cccnc1Cl`, the outcome was “inactive”.
`COC(=O)NS(=O)(=O)c1ccc(N)cc1` was tested, and the outcome was “inactive”.
In the case of `CC(C)NC(=O)N1CC(=O)N(c2cc(Cl)cc(Cl)c2)C1=O`, the outcome is reported as “inactive”.
`CC(C)Oc1cccc(NC(=O)c2ccccc2C(F)(F)F)c1` was tested, and the outcome was “inactive”.
For `O=C1C2CC=CCC2C(=O)N1SC(Cl)(Cl)Cl` (stereo not given), the outcome was “inactive”.
With `OC(c1ccc(Cl)cc1)(c1ccc(Cl)cc1)C(Cl)(Cl)Cl` the AC50 was 70.5 µM (active).
With `COc1ccc(-c2ccccc2)cc1NNC(=O)OC(C)C` the outcome was “inactive”.
With `CCCC(=NOCC)C1=C(O)CC(CC(C)SCC)CC1=O` (stereo not given) the outcome was “inactive”.
With `CC(C)=CC1C(C(=O)OCc2coc(Cc3ccccc3)c2)C1(C)C` (stereo not given) the outcome was “inactive”.
For `CC1(C)C(C=C(Cl)Cl)C1C(=O)OC(C#N)c1cccc(Oc2ccccc2)c1` (stereo not given), the outcome was “inactive”.
With `CO/N=C(/C1=NOCCO1)c1ccccc1Oc1ncnc(Oc2ccccc2Cl)c1F` the AC50 was 31.2 µM (active).
In the case of `CNC(=O)N(C)c1nnc(C(C)(C)C)s1`, the outcome is reported as “inactive”.
For `N#CN=C1SCCN1Cc1ccc(Cl)nc1`, the outcome was “inactive”.
With `CCCCOCN(C(=O)CCl)c1c(CC)cccc1CC` the outcome was “inactive”.
In the case of `Nc1cnn(-c2ccccc2)c(=O)c1Cl`, the outcome is reported as “inactive”.
In the case of `O=c1n(Cl)c(=O)n(Cl)c(=O)n1Cl`, the outcome is reported as “inactive”.
In the case of `CNC(=O)Oc1cccc2ccccc12`, the outcome is reported as “inactive”.
In the case of `CC(C)N1C(=O)N(c2ccccc2)CSC1=NC(C)(C)C`, the AC50 is reported as 79.4 µM (active).
With `CCSC(=O)N1CCCCCC1` the outcome was “inactive”.
With `COP(=O)(OC)O/C(C)=C/C(=O)N(C)C` the outcome was “inactive”.
With `Nc1c(Cl)c(F)nc(OCC(=O)O)c1Cl` the outcome was “inactive”.
`Cc1cc(C)nc(Nc2ccccc2)n1` was tested, and the outcome was “inactive”.
`O=C(O)c1c(Cl)ccc2cc(Cl)cnc12` was tested, and the outcome was “inactive”.
`N#Cc1c(Cl)cccc1Cl` was tested, and the outcome was “inactive”.
With `CC1(C)C(C(=O)OC(C#N)c2cccc(Oc3ccccc3)c2)C1(C)C` (stereo not given) the outcome was “inactive”.
`COCC(C)N(C(=O)CCl)c1c(C)csc1C` (stereo not given) was tested, and the outcome was “inactive”.
With `Cc1c(COC(=O)[C@@H]2[C@H](/C=C(\Cl)C(F)(F)F)C2(C)C)cccc1-c1ccccc1` the outcome was “inactive”.
In the case of `CCCN(CC)CC1COC2(CCC(C(C)(C)C)CC2)O1` (stereo not given), the outcome is reported as “inactive”.
With `COC(=O)c1c(C(F)F)nc(C(F)(F)F)c(C2=NCCS2)c1CC(C)C` the outcome was “inactive”.
`CCCCC(O)(Cn1cncn1)c1ccc(Cl)cc1Cl` (stereo not given) was tested, and the AC50 was 71.8 µM (active).
For `CC(C)N1C(=O)c2ccccc2NS1(=O)=O`, the outcome was “inactive”.
In the case of `CCOP(=S)(OCC)Oc1nc(Cl)n(C(C)C)n1`, the outcome is reported as “inactive”.

The molecules below were run on Transforming Growth Factor (TGFB1), TGFB1 (gene 7040) (assay: LTEA_HepaRG_TGFB1: Life Technologies and Expression Analysis (LTEA) Assay for Transforming Growth Factor (TGFB1) Transporter using HepaRG (AID 2283533)). Conditions: mRNA level, 48 h; actives raise or lower the signal.
Outline: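 Eight-point concentration-response (max 100 uM, half-log) in HepaRG under serum-free induction conditions, 48 h. TGFB1 mRNA by qRT-PCR, housekeeping-normalized.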
`C=C(C)CN(CC)c1c([N+](=O)[O-])cc(C(F)(F)F)cc1[N+](=O)[O-]` was tested, and the outcome was “inactive”.
`CCOc1nc(C(Cl)(Cl)Cl)ns1` was tested, and the AC50 was 0.687 µM (active).
`CC(C)NC(=O)N1CC(=O)N(c2cc(Cl)cc(Cl)c2)C1=O` was tested, and the outcome was “inactive”.
In the case of `CC(C)Oc1cccc(NC(=O)c2ccccc2C(F)(F)F)c1`, the outcome is reported as “inactive”.
With `O=C1C2CC=CCC2C(=O)N1SC(Cl)(Cl)Cl` (stereo not given) the outcome was “inactive”.
In the case of `OC(c1ccc(Cl)cc1)(c1ccc(Cl)cc1)C(Cl)(Cl)Cl`, the AC50 is reported as 50 µM (active).
In the case of `COc1ccc(-c2ccccc2)cc1NNC(=O)OC(C)C`, the outcome is reported as “inactive”.
For `CCCC(=NOCC)C1=C(O)CC(CC(C)SCC)CC1=O` (stereo not given), the outcome was “inactive”.
`CC1(C)C(C=C(Cl)Cl)C1C(=O)OC(C#N)c1cccc(Oc2ccccc2)c1` (stereo not given) was tested, and the outcome was “inactive”.
`CO/N=C(/C1=NOCCO1)c1ccccc1Oc1ncnc(Oc2ccccc2Cl)c1F` was tested, and the outcome was “inactive”.
In the case of `N#CN=C1SCCN1Cc1ccc(Cl)nc1`, the outcome is reported as “inactive”.
For `Nc1c(Cl)c(F)nc(OCC(=O)O)c1Cl`, the outcome was “inactive”.
With `N#Cc1c(Cl)cccc1Cl` the outcome was “inactive”.
With `Cc1c(COC(=O)[C@@H]2[C@H](/C=C(\Cl)C(F)(F)F)C2(C)C)cccc1-c1ccccc1` the outcome was “inactive”.
For `CCCN(CC)CC1COC2(CCC(C(C)(C)C)CC2)O1` (stereo not given), the outcome was “inactive”.
With `CCCCC(O)(Cn1cncn1)c1ccc(Cl)cc1Cl` (stereo not given) the AC50 was 61.2 µM (active).
In the case of `CC(C)N1C(=O)c2ccccc2NS1(=O)=O`, the outcome is reported as “inactive”.
With `CCOP(=S)(OCC)Oc1nc(Cl)n(C(C)C)n1` the outcome was “inactive”.

What follows are molecules tested on TIMP1, TIMP1 (gene 7076) (assay: LTEA_HepaRG_TIMP1: Life Technologies and Expression Analysis (LTEA) Assay for TIMP1 using HepaRG (AID 2283534;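 note: TaqMan qRT-PCR signal normalized to ACTB GAPDH and POLR2A housekeeping genes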)). Conditions: mRNA level, 48 h; actives raise or lower the signal.
Outline: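 TIMP1 induction or repression in HepaRG cells after 48 h chemical exposure (eight concentrations, highest 100 uM), assessed by normalized qRT-PCR with bidirectional fitting to DMSO controls.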
`CCN(CC)c1nc(C)cc(OP(=S)(OC)OC)n1` was tested, and the outcome was “inactive”.
In the case of `CC(C)NC(=O)N1CC(=O)N(c2cc(Cl)cc(Cl)c2)C1=O`, the outcome is reported as “inactive”.
For `CC(C)Oc1cccc(NC(=O)c2ccccc2C(F)(F)F)c1`, the outcome was “inactive”.
With `O=C1C2CC=CCC2C(=O)N1SC(Cl)(Cl)Cl` (stereo not given) the outcome was “inactive”.
For `COc1ccc(-c2ccccc2)cc1NNC(=O)OC(C)C`, the outcome was “inactive”.
In the case of `CCCC(=NOCC)C1=C(O)CC(CC(C)SCC)CC1=O` (stereo not given), the outcome is reported as “inactive”.
`CNC(=O)N(C)c1nnc(C(C)(C)C)s1` was tested, and the outcome was “inactive”.
`CCCCOCN(C(=O)CCl)c1c(CC)cccc1CC` was tested, and the outcome was “inactive”.
With `O=c1n(Cl)c(=O)n(Cl)c(=O)n1Cl` the outcome was “inactive”.
In the case of `CNC(=O)Oc1cccc2ccccc12`, the outcome is reported as “inactive”.
For `CCSC(=O)N1CCCCCC1`, the outcome was “inactive”.
With `Nc1c(Cl)c(F)nc(OCC(=O)O)c1Cl` the outcome was “inactive”.
With `Cc1cc(C)nc(Nc2ccccc2)n1` the outcome was “inactive”.
`O=C(O)c1c(Cl)ccc2cc(Cl)cnc12` was tested, and the outcome was “inactive”.
With `CC1(C)C(C(=O)OC(C#N)c2cccc(Oc3ccccc3)c2)C1(C)C` (stereo not given) the outcome was “inactive”.
With `COCC(C)N(C(=O)CCl)c1c(C)csc1C` (stereo not given) the outcome was “inactive”.
